Compounds with a hit are over-represented: about 3.9% of the library has one in this group of screens.
Wnt act – Wnt/beta-catenin pathway activators, primary screen, cell-based, plate reader, single point. AID 743398, 2014. activation, % at 9.35 µM. Wnt/beta-catenin reporter cell assay, activator. 300,000 compounds, 1.2% hits; in the data active = activation above about 30%, passing the limit was not always enough; inconclusive = no clear call, values can overlap the other calls;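 also: 0% = neutral control wells and 100% = positive control wells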
MITF TRPM1 HTS – activators of MITF-driven TRPM1 promoter reporter, primary screen, cell-based, SK-MEL-5, luciferase, single point. SK-MEL-5 TRPM1-promoter luciferase, 24 h; % of positive control, neutral wells = 0. activation, % at 12.5 µM. 300,000 compounds, 0.75% hits. AID 588334, 2011;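 active = mean activation of at least 80% with every replicate also reaching 80%; inconclusive = mean reaches 80% but some replicate falls short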;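 also: 0% = neutral control wells and 100% = parthenolide positive control wells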
HSF-1 act – HSF-1 activators, primary screen, NIH3T3-HGL cells, MG132 stress, luminescence, single point | NIH3T3-HGL HSF-1 luciferase reporter, 8 h; 100% = twice DMSO control signal | activation, % at 9 µM | 300,000 compounds, 1.7% hits | AID 504408, 2011;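 active = mean replicate activation of at least 50% with a set share of replicates each reaching 50%; inconclusive = only one of those two conditions met; inactive = mean below 50% and too few replicates reaching it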;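 also: 0% = median of the neutral control wells and 100% = twice that signal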
HSF1 inh – HSF1 inhibitors in luciferase reporter cells, primary screen, cell-based, NIH3T3, luminescence | NIH3T3-HGL HSE-luciferase, MG132-induced, luminescence 8 h; stronger effect = lower value | activity change, negative = inhibition, % at 7.5 µM (by protocol) | 300,000 compounds, 0.77% hits;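 active = more than half of replicate wells show activity change below -50%, luminescence cut by over half; inconclusive = some wells, but at most half, below -50%; inactive = no replicate well below -50%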;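 also: luciferase reports HSF-1 transcriptional activity via heat shock element; 0% = median of DMSO wells and -100% = zero luminescence signal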
esBAF inh – Bmi1 luciferase reporter increase in mESCs, primary screen, esBAF inhibitor project, mouse ES cells, Bmi1 luciferase knock-in, single point. 24 h; 100% = twice the neutral-well signal. reporter increase, % at 12.5 µM. 350,000 compounds, 2% hits. AID 602393, 2012; in the data active = activation above about 40%; inconclusive = no clear call, values can overlap the other calls;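 also: 0% = median of the plate's neutral control wells and 100% = double that signal; a rise in the Bmi1 reporter signal indicates esBAF inhibition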
* = called active by the depositor; ? = inconclusive; / = not tested or not shown.

SMILES	Wnt act	MITF TRPM1 HTS	HSF-1 act	HSF1 inh	esBAF inh
CC(OC(=O)CN1C(=O)NC2(CCCC2)C1=O)C(=O)c1ccccc1 (centres undefined)	0	-2	-76	-70*	-3
C[C@@H]1CN([C@@H](C)CO)C(=O)c2cccc(NC(=O)C3CCOCC3)c2O[C@@H]1CN(C)S(=O)(=O)c1cn(C)cn1	/	/	/	/	-1
CN(C)/C=N/C(=S)Nc1ccc(Cl)c(Cl)c1	9	41	8	13	63*
Cc1ccc(-c2cc(C(F)F)nc(S(C)(=O)=O)n2)cc1	-1	-33	305*	250	4
COC(=O)C[C@@H]1C[C@@H]2c3cc(NC(=O)NC4CCCCC4)ccc3O[C@@H]2[C@@H](CO)O1	/	/	/	/	-4
O=C(Nc1ccc2ccccc2c1)c1ccc(Br)o1	28	21	65*	27	36
COc1ccccc1C(=O)Nc1ccc2c(C)cc(=O)oc2c1	48*	88*	-4	2	54*
Cc1ccc(N2C(=O)c3ccccc3C2=O)cc1	-1	14	6	9	/
CC1=Nc2ccccc2/C1=C\c1nc(-c2ccccc2)oc1O	/	4	-12	1	4
Cc1nnc(NC(=O)c2cccc(S(=O)(=O)N3CCCC3)c2)s1	1	-8	8	1	-6
CN(C)CCNC(=O)c1cccc2c(-c3ccc(F)c(F)c3)coc12	-1	/	/	/	-1
Cc1ccc(S(=O)(=O)N(C)C[C@@H]2OCCCC[C@H](C)Oc3ccc(NC(=O)NC4CCCCC4)cc3C(=O)N([C@@H](C)CO)C[C@@H]2C)cc1	/	/	/	/	-3
Cc1ccc2cc(CCNC(=O)c3ccco3)c(=O)[nH]c2c1C	?	104*	46	29	-29
O=C(O)c1cc(-c2ccc(-c3c(-c4ccc5c(c4)OCO5)noc3-c3ccsc3)cc2)nc2ccccc12	22	97*	24	13	68*
COc1ccc(C2=NN(C(=O)CN3CCCC3)C(c3ccc(OC)cc3)C2)cc1 (centres undefined)	2	/	55*	33	/
COc1ccc(C(=O)Oc2ccc(/C=N/O)cc2)cc1	4	/	-71	-64*	9
O=C(C[C@@H]1CC[C@H](NC(=O)C2CC2)[C@H](CO)O1)Nc1ccccc1	/	/	/	/	-2
COc1ccccc1NC(=O)N(C)C[C@H]1Oc2cc(Br)ccc2S(=O)(=O)N([C@@H](C)CO)C[C@H]1C	/	/	/	/	3
c1ccc(Nc2ncnc3c2oc2ccccc23)cc1	29	11	12	23	88*
Cc1cc(Sc2nnc(N)s2)c2ccccc2n1	-9	/	136*	108	33
CCCNC(=O)C[C@H]1CC[C@@H]2[C@H](COC[C@H](O)CN2Cc2ccncc2)O1	/	/	/	/	-3
CCOc1ccccc1CNC(=O)c1cc2oc3ccccc3c2n1C	-4	/	-4	3	7
COc1cccc(Nc2ccc(C(=O)O)cc2N)c1	8	-1	-69	-66*	15
CO[C@@H]1CN(C)C(=O)c2cc(NC(=O)C3CCC3)ccc2OC[C@@H](C)NC[C@@H]1C	/	/	/	/	-7
Cc1noc(C)c1NC(=O)Nc1ccc2c(c1)C(=O)N([C@@H](C)CO)C[C@H](C)[C@@H](CN(C)S(=O)(=O)c1c(C)noc1C)OCCCC[C@H](C)O2	/	/	/	/	-3
SMILES	Wnt act	MITF TRPM1 HTS	HSF-1 act	HSF1 inh	esBAF inh
Nc1ccccc1SC(CC(=O)c1ccccc1)c1cccc([N+](=O)[O-])c1 (centres undefined)	-21	/	/	/	?
Cc1cccc(/C(N)=N/OC(=O)c2ccc(Cl)cc2Cl)c1	6	7	1	6	/
COc1ccc(NC(=O)N(C)C[C@@H]2Oc3ccc(NS(=O)(=O)c4ccccc4)cc3CC(=O)N([C@@H](C)CO)C[C@@H]2C)cc1	/	/	/	/	2
Cc1cccc(C)c1OCCOC(=O)c1n[nH]c2ccccc12	0	24	14	8	24
COc1ccc(OC)c2c1C(=O)c1ccccc1C2=O	9	/	-2	5	/
O=C(CN1CCOCC1)N1CCCCN2[C@H](C1)[C@H](c1ccc(C#Cc3ccccc3F)cc1)[C@@H]2CO	/	/	/	/	5

High-throughput results: PubChem, Broad Institute
